The supplement of paper PMC10941209

System: HFF
Test: cell viability relative to DMSO control; higher = less cytotoxic
Details: 1 µM; 72 h
Experimental: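 Single-dose cytotoxicity screen of the MMV Pandemic Response Box at 1 uM on human foreskin fibroblasts (HFF), 72 h at 37 C. Viability measured by MTT (OD 550 nm) and normalised to the DMSO control (% survival).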

Structure (SMILES)	cell viability [%]
CN(C/C=C/C#CC(C)(C)C)Cc1cccc2ccccc12	64.9
O=C(O)c1ccc(-c2ccc(O[C@H]3O[C@H](CO)[C@@H](O)[C@H](O)[C@@H]3O)cc2)cc1	63.9
O=C(NO)C1(CS(=O)(=O)c2ccc(Oc3ccc(Cl)cc3)cc2)CCOCC1	72.6
Cc1oncc1C(=O)Nc1ccc(C(F)(F)F)cc1	65.7
CN1CCN(Cc2ccc(-c3cnc4[nH]cc(-c5ccc6[nH]ccc6c5)c4c3)cc2)CC1	75.3
Oc1c(C(Nc2ccccn2)c2ccccc2)ccc2cccnc12 (configuration not stated)	69.9
CCCCN1C[C@H](O)[C@@H](O)[C@H](O)[C@H]1CO	63.2
CNC(=O)C1O[C@@H](n2cnc3c(NCc4cccc(I)c4)nc(Cl)nc32)[C@H](O)[C@@H]1O (some centres not stated)	61.2
CCCCc1ccc(-c2nc(C)c(C(=O)OC)s2)cc1	63.9
Cc1cc(Nc2ccc(F)cc2)nc(SCc2nc3ccccc3[nH]2)n1	66
Cc1ncc([N+](=O)[O-])n1CC(O)CN1CCOCC1 (configuration not stated)	61.1
Cc1ccc(Oc2ccccc2-c2csc(N=C3NCCCN3)n2)c(C)c1	68.5
CCc1ccc(C2CC(C(F)(F)F)n3ncc(C(=O)NCc4ccc(OC)cc4)c3N2)cc1 (configuration not stated)	76.2
CCc1ccccc1OCCN1CCCCCC1	55.1
CCC(CC)[C@H](NC(C)=O)[C@@H]1[C@H](O)[C@@H](C(=O)O)C[C@H]1NC(=N)N	73.5
COc1cc(Cc2cc(N)nc(N)n2)cc(OC)c1OC	65.1
CC(N)C12CC3CC(CC(C3)C1)C2 (configuration not stated)	63.2
N#C/C(=C1/SC[C@H](c2ccc(Cl)cc2Cl)S1)n1ccnc1	74.7
Oc1ccc2[nH]c(-c3ccccc3)nc2c1	69.2

Structure (SMILES)	cell viability [%]
O=C(NC1CCCc2c1[nH]c1ccc(Cl)cc21)c1ccccn1 (configuration not stated)	67.4
CN1CCN(c2ccc3[nH]c(-c4ccc5[nH]c(-c6ccc(O)cc6)nc5c4)nc3c2)CC1	68.8
Nc1cc(N)c2nc(-c3ccccc3)c(Nc3ccc(F)cc3)nc2c1	80.1
CSC[C@H]1CN(Cc2c[nH]c3c(N)ncnc23)C[C@@H]1O	61.5
CC[C@H](NC(=O)[C@H](C)NC)C(=O)N1C[C@@H](O)C[C@H]1Cc1c(-c2[nH]c3cc(F)ccc3c2C[C@@H]2C[C@H](O)CN2C(=O)[C@H](CC)NC(=O)[C@H](C)NC)[nH]c2cc(F)ccc12	31.2
O=C(Nc1ccc(N2CCN(C(=O)c3ccccc3)CC2)cc1)c1ccc2c(c1)OCO2	60.1
CCOC(=O)/C=C/[C@H](C[C@@H]1CCNC1=O)NC(=O)[C@H](CC)n1cccc(NC(=O)c2cc(C)on2)c1=O	68.3
Cc1ccccc1NC(=O)Nc1cccc([N+](=O)[O-])c1	71.1
CC(C)(C)NC(=O)[C@@H]1C[C@@H]2CCCC[C@@H]2CN1C[C@@H](O)[C@H](Cc1ccccc1)NC(=O)[C@H](CC(N)=O)NC(=O)c1ccc2ccccc2n1	78.9
NC(=O)c1c(N)sc2c1CCCCC2	74.1
C[C@@H](NC(=O)c1ccccc1-c1ccccc1)B(O)O	59.6
Cc1cccc(C)c1C(=O)Nc1nc(-c2ccccn2)cc2ccccc12	74.7
C[C@@H](O)[C@H](N)C(=O)NS(=O)(=O)c1cccc(-c2ccc3[nH]ncc3c2)c1	63.3
O=C(O)c1cc(-c2ccc(Br)cc2)nc2ccc(Cl)cc12	57.6
NCC(=O)Nc1ccc(-n2nc(C(F)(F)F)cc2-c2ccc3c(ccc4ccccc43)c2)cc1	80.7
COc1cc(Cc2cnc(N)nc2N)c2c(c1OC)OC(C1CC1)C=C2 (configuration not stated)	74.3
COc1cc(C2C3=C(CC(C)(C)CC3=O)Nc3ccccc3N2C(C)=O)ccc1OCc1ccccc1 (configuration not stated)	67.1
O=P(O)(O)C(CCCc1cccc(Oc2ccccc2)c1)S(=O)(=O)O (configuration not stated)	74.4
